Data as given in PubChem BioAssay AID463190 (Sanford-Burnham Center for Chemical Genomics, 2010).
Hit rate of the full screen: of about 330,000 compounds, about 7,300 (2.2%) were called active.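 How the source made its calls: active means inhibition of at least 40%; inactive means the rest.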 What follows is part of a selection rich in actives, with near analogues and random picks from the rest.

Test: growth inhibitors of tim10-1 mutant yeast, primary screen, luminescence, uHTS (AID 463190);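 further: mutant grown at 25 °C; 0% = DMSO wells with yeast and 100% = wells holding no yeast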
Details: S. cerevisiae tim10-1 ts strain growth, BacTiter-Glo, 24 h; at 20 µM; stronger effect = higher value

inhibition, inactive:
Cc1c(C(=O)Nc2cccc(Cl)c2)cn2c(nc3ccccc32)c1C#N 10.2%, CCN1CCN(c2ccc(NC(=O)c3cnccn3)cc2)CC1 4.72%, Cc1ccccc1Nc1nc(N)nc(COC(=O)CCC(=O)c2ccc(F)cc2)n1 15.1%, COc1ccc(/C=C(\C#N)C(=O)OCC(=O)N(C)C2CCS(=O)(=O)C2)cc1 (stereo not given) -4.56%, O=C(NCc1ccco1)/C(=C/c1cccc([N+](=O)[O-])c1)NC(=O)c1ccco1 15.4%, O=C(Nc1ccccc1N1CCOCC1)c1ccncc1 -6.96%, COc1ccc([N+](=O)[O-])cc1NC(=O)CCc1ccccc1 27.1%, Cc1ccc2nc(N3CCN(C(=O)c4ccco4)CC3)sc2c1 6.64%, CC1CCCCN1CC(=O)NCc1ccc2c(c1)OCO2 (stereo not given) 4.67%, Cc1ccc(N2CC(C(=O)N3CCC4(CC3)CC(=O)c3ccccc3O4)CC2=O)cc1C (stereo not given) 1.3%, O=C(Nc1ccccc1)/C(=C\c1ccco1)NC(=O)c1ccco1 23.3%, CSc1ccccc1NC(=O)COC(=O)CCCOc1ccc(C)cc1 7.06%, Cc1cccnc1NC(=O)c1cccc(S(=O)(=O)N2CCN(c3ccc(F)cc3)CC2)c1 23.8%, CN1CCC(CN)(N2CCN(c3ccccc3)CC2)CC1 16.4%, CCc1ccc(OCC(=O)NCC(c2ccc(Cl)cc2)N2CCCCC2)cc1 (stereo not given) 34.1%, O=c1ccc2c(-c3ccccc3S(=O)(=O)O)c3ccc(O)c(O)c3oc-2c1O 38.3%, CC(=O)NCCNC(=O)c1cc(-c2cccc3ccccc23)nc2ccccc12 3.15%, Cc1ccc(C(=O)CSc2ccccc2C(=O)O)cc1 -0.398%, CCc1ccccc1N1CN(Cc2ccco2)CNC1=S 17.4%, CCOC(=O)c1cc(C#N)c(N2CCCCC2)nc1-c1ccccc1 -4.08%, CCN(CC)c1ccc(C(=O)N/N=C(\C)c2cccc(OC)c2)cc1 -18.4%, COc1ccc(-c2cn[nH]c2-c2ccc(OC)cc2)cc1 38.8%, Cn1cccc1C(=O)OCC(=O)NCCc1ccccc1 -4.06%, CC(=O)Nc1nc2ccccc2n1Cc1ccc(C)cc1 19%, COc1ccc(-c2onc(C)c2-c2ccc3c(c2)OCCO3)c(O)c1 22.7%, CCCN(c1ccc(C)cc1)c1nc(=O)c2cccnc2s1 15.2%, O=C(O)CSC(NC(=O)c1cccnc1)(C(F)(F)F)C(F)(F)F -2.15%, CC(=O)c1ccc(NC(=O)c2ccc3c(Cl)c4c(nc3c2)CCCC4)cc1 13.3%, CCN(CC)C(=O)Oc1ccc(OC(=O)N(CC)CC)cc1 32.3%, O=C(Nc1cccc(F)c1)c1coc(=O)c(Br)c1 18.9%, O=C(Nc1cccc([N+](=O)[O-])c1)N1CCc2ccccc2C1 13.3%, Cc1cccc(NC(=S)NC23CN4CN(CN(C4)C2)C3)c1 10%, CCOC(=O)C1=C(C)NC(=O)N(C(C)=O)C1c1ccc(Cl)cc1 (stereo not given) 26.5%, COc1ccc(-n2c(=S)[nH]c3sc4c(c3c2=O)CCc2ccccc2-4)cc1 6.58%, COC(=O)C1CCN(C(=O)c2ccc3oc(Cc4ccc(Cl)cc4)nc3c2)CC1 14.5%, COc1cc(C=O)ccc1Oc1nnnn1-c1ccccc1 22.8%, Cc1ccccc1-c1ccc(Nc2ccc(C(=O)N3CCOCC3)cc2)nn1 3.37%, CC(C)(C)OC(=O)C1=C(CO)CS[C@@H]2[C@H](NC(=O)Cc3ccccc3)C(=O)N12 9.18%, Cc1ccc(Cl)cc1NC(=O)C1CCCN(c2cnccn2)C1 (stereo not given) 12.5%, COc1ccccc1CN(C)C(=O)C1(c2ccc(Cl)cc2)CC1 3.3%, CCCCCCC(=O)N(O)C1CC(=O)N(c2ccccc2)C1=O (stereo not given) 33.7%, CCC(=O)Nc1ccc(S(=O)(=O)Nc2c(NC)c3ccccc3oc2=O)cc1 27%, O=C(O)c1cccc(NC(=S)N/N=C/c2c[nH]c3ccccc23)c1 19%, CCOC(=O)C1=C(C)c2ccccc2OC1C(=O)OCC (stereo not given) 9.8%, O=S(=O)(c1ccc(F)cc1)n1ccc(-c2cnc(-c3ccccc3)s2)n1 24.1%, CS(=O)(=O)c1ccc(Cl)c(NC(=O)COC(=O)c2cccc(S(=O)(=O)N3CCCC3)c2)c1 -30.8%, Cc1cccc(Cn2cnc3c(N)c(C)c(C)cc32)c1 16.8%, Cc1ccc(CC(=O)Nc2ccc(OC(F)F)c(Cl)c2)cc1C 15.6%, CC(=O)Nc1ccc(S(=O)(=O)N2CCC(C(=O)NC3CC3)CC2)cc1 5.84%, Brc1ccc2nc(N3CCCC3)sc2c1 22.5%, CCC(=O)Nc1nc(C)c(C(=O)Nc2cccc(Cl)c2)s1 2.36%, COc1ccc(C(=O)c2c(C)oc3cc([N+](=O)[O-])c(O)c([N+](=O)[O-])c23)cc1 12.5%, CS(=O)(=O)N(CC(=O)Nc1ccc(Cl)c(Cl)c1)C1CCCCC1 35.1%, O=S(=O)(c1ccc(-c2ccno2)s1)N1CCCCC1 9.27%, S=c1nc(C23CC4CC(CC(C4)C2)C3)nc2sccn12 -12.4%, CCCCSc1[nH]c(=O)c(C(=O)OCC)cc1C#N -14.3%, CCCCN=C1N/C(=C\c2ccco2)C(=O)N1c1ccccc1 28%, O=c1[nH]n(-c2ccc([N+](=O)[O-])cc2)c(=O)c2ccccc12 -4.91%, CN(CC(=O)Nc1c(Cl)cccc1Cl)C(=O)c1ccncc1 1.02%, NS(=O)(=O)c1ccc(CCNC(=O)Nc2ccc(Cl)cc2)cc1 8.7%, CCOc1ccc(CCNC(=O)C2=C(C)C(=O)OC23CCC(C)CC3)cc1OCC (stereo not given) 19.9%, O=C(Nc1nnc(SCc2c(Cl)cccc2Cl)s1)c1cccc([N+](=O)[O-])c1 -2.85%, O=C1COc2ccc(S(=O)(=O)Nc3ccc(OC(F)(F)F)cc3)cc2N1 18.6%, CCOC(=O)c1cc(C(C)C)sc1NC(=O)COC(=O)c1nccnc1N 9.86%, CN=C1C=C/C(=N/N=c2\ccn(O)cc2C)C=C1C 16.6%, COc1ccc(C(=O)NC(=S)N2CCNC(=O)C2CC(=O)OC(C)C)cc1 (stereo not given) -10.3%, O=C(CCCOc1ccc(Cl)cc1Cl)NNC(=O)C1CCC1 5.85%, O=C1CSC2=NCN(c3ccccc3)CN12 -4.56%, O=C(Oc1ccc([N+](=O)[O-])cc1)c1ccc(Cl)c(S(=O)(=O)N2CCCCC2)c1 38.7%, CCC(C)c1ccccc1NC(=O)CN(C)CC(=O)Nc1ccccc1SC (stereo not given) 11.9%, N#C/C(=C\c1ccc(O)c(O)c1)C(=O)NCc1ccccc1 -4.07%, O=C(Cc1ccccc1)Nc1c(C(=O)N2CCCCCC2)cnn1-c1ccccc1 29.5%, O=C(COC(=O)C1CC2C=CC1C2)Nc1ccccc1 (stereo not given) 13.3%, COC(=O)c1cccc([N+](=O)[O-])c1CS(=O)(=O)c1ccc(C)cc1 24.5%, NC(=O)N/N=C\c1cccs1 -3.46%, COc1ccc(S(=O)(=O)N2CCCCC2)cc1NC(=O)COc1ccccc1 7.99%, Cc1cc(C)cc(NC(=O)c2cccc(NC(=O)C3C4CC5OC(=O)C3C5C4)c2)c1 (stereo not given) 4.38%, O=C(CCCN=C1NS(=O)(=O)c2ccccc21)OCC(=O)c1ccc(F)c(F)c1 11.8%

inhibition, active:
COc1ccc(/C=C2/SC(=O)N(CCCCCC(=O)Nc3ccccc3C(=O)O)C2=S)cc1 40%, C=CCNc1nc(Nc2ccc(Cl)cc2)nc(OC)n1 43.2%, CCc1nc(C)cn1S(=O)(=O)c1cc([N+](=O)[O-])ccc1Cl 53.6%, CN(C)CCCN(C(=O)c1ccc(S(=O)(=O)N2CCCc3ccccc32)cc1)c1nc2ccc(F)cc2s1 52.8%, O=C(/C=C/c1ccccc1)c1ccccc1O 48.7%, O=C(/C=C/Sc1ncn[nH]1)c1ccc(Cl)cc1 61.4%, Cc1oc2c(c1C(=O)N1CCOCC1)C(=O)c1ccccc1C2=O 58.7%, N#C/C(=C\c1cccnc1)C(=O)Nc1ccc(SC(F)F)cc1 52.5%, CC(C)CC(=O)NC(=S)Nc1ccc(F)cc1F 49.5%, O=[N+]([O-])c1ccc2oc(-c3cccc(O)c3)nc2c1 45.7%, COc1ccc(C)cc1Nc1nc(C)nc2c1oc1ccccc12 40.7%, COc1ccccc1CNC(=O)c1ccc(SC)cc1OC 41.4%, CN(C(=O)CC(NC(=O)c1ccccc1)(c1ccccc1)c1ccccc1)c1ccccc1 41.7%, CCCc1[nH]nc2c1C(c1ccc(Br)s1)C(C#N)=C(N)O2 (stereo not given) 83%, Cc1cccc(OCCNC(=S)NC(=O)c2cccnc2)c1 45.9%, Cc1cc(C)n(-c2nc(SCC(=O)N3CCCC3)c3c4c(sc3n2)CCCC4)n1 52.2%, O=C(NC1CCCCC1)c1ccc(-c2ccc(Cl)cc2)o1 46.1%
